Measured values as given in PubChem BioAssay (NCATS).
Records with an inconclusive call do not appear. The source made the active and inactive calls. Calls come from the whole dose curve; as a rule, active = well fitted curve in the direction sought with a large enough effect; inconclusive = small, poorly fitted or top-dose-only effect, or another doubt; inactive = no such curve, though single readings can be large; an effect the other way counts as inactive or inconclusive.

Columns and labels:
HaCat [1] = experiment: Cytotoxic Profiling of Annotated Libraries Using Quantitative High-Throughput Screening (AID 1296008); details: Five cell lines viability, CellTiter-Glo ATP luminescence, 48-72 h; max response: stronger effect = lower value; note: nearly all actives have a fitted effect of over 60% in size
Method in brief: (§1)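 Cytotoxicity was measured as CellTiter-Glo ATP luminescence, read after 10 min at room temperature. Compound treatment of the cells lasted 48 or 72 hr at 37 degrees Celsius in a qHTS format.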

KB-3-1 = experiment: as above; details: Five cell lines viability, CellTiter-Glo ATP luminescence, 48-72 h; max response: stronger effect = lower value
Method in brief: as §1

NIH3T3 [2] = experiment: as above; details: Five cell lines viability, CellTiter-Glo ATP luminescence, 48-72 h; max response: stronger effect = lower value
Method in brief: as §1

HEK293T [3] = experiment: qHTS assay to identify novel small-molecules to repurpose for Merkel cell carcinoma treatment (AID 1296009); details: MCC and control cell lines, CellTiter-Glo viability, 72 h; at 44.8 µM (top of the series) unless noted; note: nearly all actives have a fitted effect of over 60% in size
Method in brief: (§2)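 72 hr, 37 degree celsius; NPC 8-pt / MIPE 11-pt dose response; compound pinned in DMSO; CellTiter-Glo, 10 min RT, luminescence; normalized to no-cell and DMSO controls.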

MCC-13 = experiment: as above; details: MCC and control cell lines, CellTiter-Glo viability, 72 h; series mostly up to 46 µM
Method in brief: as §2

MCC-26 = experiment: as above; details: MCC and control cell lines, CellTiter-Glo viability, 72 h; series mostly up to 46 µM
Method in brief: as §2

MKL-1 = experiment: as above; details: MCC and control cell lines, CellTiter-Glo viability, 72 h; series mostly up to 46 µM
Method in brief: as §2

MKL-2 = experiment: as above; details: MCC and control cell lines, CellTiter-Glo viability, 72 h; series mostly up to 46 µM
Method in brief: as §2

UISO = experiment: as above; details: MCC and control cell lines, CellTiter-Glo viability, 72 h; series mostly up to 46 µM
Method in brief: as §2

WaGa = experiment: as above; details: MCC and control cell lines, CellTiter-Glo viability, 72 h; series mostly up to 46 µM
Method in brief: as §2

C33A = experiment: Primary qHTS to identify gynecologic anti-cancer compounds using libraries of approved drugs and bioactive compounds (AID 1345084); details: Gynecologic cancer cell panel viability, ATPlite luminescence, 48 h; series mostly up to 57.5 µM; note: nearly all actives have a fitted effect of over 55% in size
Method in brief: (§3)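 Five-point cytotoxicity, 48 h drug exposure at 37 C, 5% CO2, on cells seeded 16 h beforehand. ATP content read by ATPlite luminescence.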

CAOV3 = experiment: as above; details: Gynecologic cancer cell panel viability, ATPlite luminescence, 48 h; series mostly up to 57.5 µM
Method in brief: as §3

CASKI = experiment: as above; details: Gynecologic cancer cell panel viability, ATPlite luminescence, 48 h; series mostly up to 57.5 µM
Method in brief: as §3

Es-2 = experiment: as above; details: Gynecologic cancer cell panel viability, ATPlite luminescence, 48 h; series mostly up to 57.5 µM
Method in brief: as §3

HeLa = experiment: as above; details: Gynecologic cancer cell panel viability, ATPlite luminescence, 48 h; series mostly up to 57.5 µM
Method in brief: as §3

Hek293T [4] = experiment: as above; details: Gynecologic cancer cell panel viability, ATPlite luminescence, 48 h, control line for the selectivity index; series mostly up to 57.5 µM
Method in brief: as §3

JEG-3 = experiment: as above; details: Gynecologic cancer cell panel viability, ATPlite luminescence, 48 h; series mostly up to 57.5 µM
Method in brief: as §3

OV90 = experiment: as above; details: Gynecologic cancer cell panel viability, ATPlite luminescence, 48 h; series mostly up to 57.5 µM
Method in brief: as §3

NIH3T3 [5] = experiment: qHTS assay to identify novel small-molecules to repurpose for Merkel cell carcinoma treatment (AID 1296009); details: MCC and control cell lines, CellTiter-Glo viability, 72 h; at 44.8 µM (top of the series) unless noted; note: nearly all actives have a fitted effect of over 60% in size
Method in brief: as §2

HACAT [6] = experiment: as above; details: MCC and control cell lines, CellTiter-Glo viability, 72 h; at 44.8 µM (top of the series) unless noted
Method in brief: as §2
% is set by controls: 0 for no effect and ±100 for the full control effect.

O=C(CCCCC(=O)Nc1c(I)cc(I)c(C(=O)O)c1I)Nc1c(I)cc(I)c(C(=O)O)c1I
inactive: max response (HaCat [1]) 4.99% | max response (KB-3-1) -11.9% | max response (NIH3T3 [2]) 4.23% | outcome (HEK293T [3]) | Potency (MCC-13) | Potency (MCC-26) | Potency (MKL-1) | Potency (MKL-2) | Potency (UISO) | Potency (WaGa) | Potency (C33A) | Potency (CAOV3) | Potency (CASKI) | Potency (Es-2) | Potency (HeLa) | Potency (Hek293T [4]) | Potency (JEG-3) | Potency (OV90)

Cc1ccccc1N1CCN(CCc2nnc3n2CCCC3)CC1
inactive: max response (HaCat [1]) -11.8% | max response (KB-3-1) -5.62% | max response (NIH3T3 [2]) 4.77% | outcome (HEK293T [3]) | Potency (MCC-13) | Potency (MCC-26) | Potency (MKL-1) | Potency (MKL-2) | Potency (UISO) | Potency (WaGa) | Potency (C33A) | Potency (CAOV3) | Potency (CASKI) | Potency (Es-2) | Potency (HeLa) | Potency (Hek293T [4]) | Potency (JEG-3) | Potency (OV90)

OC[C@]1(O)OC[C@@H](O)[C@H](O)[C@@H]1O
inactive: max response (HaCat [1]) -0.702% | max response (KB-3-1) -6.46% | outcome (NIH3T3 [2]) | outcome (HEK293T [3]) | Potency (MCC-13) | Potency (MCC-26) | Potency (MKL-1) | Potency (MKL-2) | outcome (NIH3T3 [5]) | Potency (UISO) | Potency (WaGa) | Potency (C33A) | Potency (CAOV3) | Potency (CASKI) | Potency (Es-2) | Potency (HeLa) | Potency (Hek293T [4]) | Potency (JEG-3) | Potency (OV90)

CCCCCC1Nc2cc(C(F)(F)F)c(S(N)(=O)=O)cc2S(=O)(=O)N1 (configuration not stated)
inactive: max response (HaCat [1]) -13.3% | max response (KB-3-1) -12.8% | outcome (NIH3T3 [2]) | Potency (MCC-13) | Potency (MCC-26) | Potency (MKL-1) | Potency (MKL-2) | outcome (NIH3T3 [5]) | Potency (UISO) | Potency (WaGa) | Potency (C33A) | Potency (CAOV3) | Potency (CASKI) | Potency (Es-2) | Potency (HeLa) | Potency (Hek293T [4]) | Potency (JEG-3) | Potency (OV90)

O=C(COCCOCCOCC(=O)Nc1c(I)cc(I)c(C(=O)O)c1I)Nc1c(I)cc(I)c(C(=O)O)c1I
inactive: outcome (HaCat [1]) | max response (KB-3-1) -17% | max response (NIH3T3 [2]) 4.72% | outcome (HACAT [6]) | Potency (MCC-13) | Potency (MCC-26) | Potency (MKL-1) | Potency (MKL-2) | Potency (UISO) | Potency (WaGa) | Potency (C33A) | Potency (CAOV3) | Potency (CASKI) | Potency (Es-2) | Potency (HeLa) | Potency (Hek293T [4]) | Potency (JEG-3) | Potency (OV90)

NC(=O)COCCN1CCN(C(c2ccccc2)c2ccc(Cl)cc2)CC1 (configuration not stated)
inactive: max response (HaCat [1]) -16.4% | max response (KB-3-1) -17.1% | outcome (NIH3T3 [2]) | Potency (MCC-13) | Potency (MCC-26) | Potency (MKL-1) | Potency (MKL-2) | outcome (NIH3T3 [5]) | Potency (UISO) | Potency (WaGa) | Potency (C33A) | Potency (CAOV3) | Potency (CASKI) | Potency (Es-2) | Potency (HeLa) | Potency (Hek293T [4]) | Potency (JEG-3) | Potency (OV90)

O=C(OCC1(COC(=O)c2cccnc2)CCCC(COC(=O)c2cccnc2)(COC(=O)c2cccnc2)C1O)c1cccnc1
inactive: outcome (HaCat [1]) | max response (KB-3-1) 8.89% | max response (NIH3T3 [2]) -1.33% | outcome (HACAT [6]) | Potency (MCC-13) | Potency (MCC-26) | Potency (MKL-1) | Potency (MKL-2) | Potency (UISO) | Potency (WaGa) | Potency (C33A) | Potency (CAOV3) | Potency (CASKI) | Potency (Es-2) | Potency (HeLa) | Potency (Hek293T [4]) | Potency (JEG-3) | Potency (OV90)
